Laboratory results as given in ChEMBL document CHEMBL1961873, “Compounds: GSK PKIS; Assays: Nanosyn kinase panel” (2012).

What follows are molecules tested against Vascular endothelial growth factor receptor 2 (Homo sapiens) (UniProt P35968). Conditions: at 1 µM.
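Also: each value is the mean percent inhibition of KDR.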

Chain of Vascular endothelial growth factor receptor 2 (Homo sapiens) (P35968 whole entry): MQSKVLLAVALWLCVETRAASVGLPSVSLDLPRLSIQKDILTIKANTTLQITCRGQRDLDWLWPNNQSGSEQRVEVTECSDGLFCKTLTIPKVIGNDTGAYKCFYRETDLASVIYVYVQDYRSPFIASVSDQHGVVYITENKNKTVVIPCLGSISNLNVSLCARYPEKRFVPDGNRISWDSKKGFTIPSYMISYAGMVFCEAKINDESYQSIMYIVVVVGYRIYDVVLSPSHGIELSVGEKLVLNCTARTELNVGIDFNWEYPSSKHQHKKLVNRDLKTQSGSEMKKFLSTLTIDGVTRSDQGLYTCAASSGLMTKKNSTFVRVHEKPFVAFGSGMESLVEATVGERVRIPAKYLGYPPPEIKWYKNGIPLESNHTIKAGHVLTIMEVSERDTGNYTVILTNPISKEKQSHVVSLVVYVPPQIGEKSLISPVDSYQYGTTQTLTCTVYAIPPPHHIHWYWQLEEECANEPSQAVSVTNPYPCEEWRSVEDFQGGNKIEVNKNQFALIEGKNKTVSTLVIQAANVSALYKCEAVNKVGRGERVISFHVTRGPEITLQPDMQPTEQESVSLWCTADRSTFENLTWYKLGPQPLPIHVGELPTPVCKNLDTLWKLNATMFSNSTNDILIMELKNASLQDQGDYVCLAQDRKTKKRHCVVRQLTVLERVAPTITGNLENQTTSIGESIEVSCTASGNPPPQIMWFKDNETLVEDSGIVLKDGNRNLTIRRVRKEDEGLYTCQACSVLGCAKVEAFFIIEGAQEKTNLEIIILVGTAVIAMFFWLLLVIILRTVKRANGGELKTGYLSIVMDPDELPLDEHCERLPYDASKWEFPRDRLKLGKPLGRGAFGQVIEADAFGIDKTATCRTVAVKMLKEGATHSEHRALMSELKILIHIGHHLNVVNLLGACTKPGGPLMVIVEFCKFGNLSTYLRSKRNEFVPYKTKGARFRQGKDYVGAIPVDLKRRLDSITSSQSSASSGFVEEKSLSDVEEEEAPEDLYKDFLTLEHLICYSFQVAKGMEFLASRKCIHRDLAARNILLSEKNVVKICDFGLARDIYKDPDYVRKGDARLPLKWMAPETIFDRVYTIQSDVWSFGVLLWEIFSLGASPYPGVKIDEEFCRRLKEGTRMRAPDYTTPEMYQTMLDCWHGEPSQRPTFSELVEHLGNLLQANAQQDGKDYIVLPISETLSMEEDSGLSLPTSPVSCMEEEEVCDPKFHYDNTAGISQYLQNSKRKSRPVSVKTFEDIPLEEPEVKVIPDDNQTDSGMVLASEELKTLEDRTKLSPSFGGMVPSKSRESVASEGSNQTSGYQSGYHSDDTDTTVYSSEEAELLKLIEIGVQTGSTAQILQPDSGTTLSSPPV

Compound | inhibition
ON=C1CCc2cc(-c3nc(C4CCNCC4)[nH]c3-c3ccncc3)ccc21 | 4.49%
CS(=O)(=O)Nc1cccc(-c2ccc3c(NC(=O)C4CC4)n[nH]c3c2)c1 | 7.91%
NS(=O)(=O)c1ccc(-c2cc3ccncc3cc2OCc2ccccc2)cc1 | 8.11%
[O-][S+]1CCN(Cc2ccc(-c3ccc4ncnc(Nc5ccc(OCc6ccccc6)c(Cl)c5)c4c3)o2)CC1 | 4%
N#Cc1c(NC(=O)c2ccccc2F)sc2c1CCCC2 | -0.36%
COc1cc2ncn(-c3cc(OCc4ccccc4S(C)(=O)=O)c(C#N)s3)c2cc1OC | 67.3%
NC(=O)c1cccc(Nc2nccc(Nc3cccc(F)c3)n2)c1 | 44.7%
CN(C)C(=O)O[C@H]1CN[C@H](C#Cc2cc3ncnc(Nc4ccc(OCc5cccc(F)c5)c(Cl)c4)c3s2)C1 | 9.06%
Cc1ccc(NC(=O)CC2CC2)cc1-c1ccc(C(=O)NCC2CC2)cc1 | 12.3%
CN(C)c1cc2c(Nc3ccc4c(cnn4Cc4ccccc4)c3)ncnc2cn1 | 18.2%
CN(c1ccc(NC(=O)Nc2ccc(OC(F)(F)F)cc2)cc1)c1ccnc(Nc2cccc(S(N)(=O)=O)c2)n1 | 99.6%
CCS(=O)(=O)c1ccc(OC)c(Nc2ncc(-c3cccc(OC)c3)o2)c1 | 73.2%
COc1cc(Nc2nccc(-c3cnn4ncccc34)n2)cc(OC)c1 | 63.8%
O=C1Nc2ccc(-c3cccnc3)cc2C1=Cc1cc(Br)c(O)c(Br)c1 | 10.1%
CN(C)C(=O)O[C@@H]1CN[C@@H](C#Cc2cc3ncnc(Nc4ccc(OCc5cccc(F)c5)c(Cl)c4)c3s2)C1 | 3.31%
Cc1nc(-c2ccccc2)n2nc(NCCCN3CCOCC3)ncc12 | 5.25%

Compound | inhibition
COc1cc(/C=N/Nc2ncnc3c2cnn3C(C)C)ccc1O | 19.8%
COc1cccc(-n2nc(C)c3c(N/N=C(\C)c4ccncc4)ncnc32)c1 | 4.01%
Cc1ccc2c(-c3ccnc(Nc4ccc5c(c4)OCCO5)n3)c(-c3ccc(C(F)(F)F)cc3)nn2n1 | 2.81%
COc1cc2ncnc(Nc3ccc4c(cnn4Cc4ccccc4)c3)c2cc1OC | 47.6%
Cc1ccc2c(-c3ccnc(Nc4cccc(C(F)(F)F)c4)n3)c(-c3ccccc3)nn2n1 | 69.3%
Cc1cc(O)cc(C)c1/C=C/c1cncc(C(=O)N(C)C)c1 | 12.3%
Nc1ccc(C#Cc2cncnc2Nc2ccc(OCc3cccc(F)c3)c(Cl)c2)cc1 | 5.84%
Nc1nccc(-c2c(-c3ccc(F)cc3)ncn2CCCN2CCOCC2)n1 | 11.2%
N#Cc1cccc(Nc2nccc(-c3cnn4ncccc34)n2)c1 | 43.9%
NC(=O)c1sc(-n2cnc3ccccc32)cc1OCc1ccccc1Br | 13.6%
CCS(=O)(=O)c1ccc(OC)c(Nc2nccc(N(C)c3ccc4c(C)n[nH]c4c3)n2)c1 | 76.8%
COC(=O)c1ccc2c(c1)C(=Cc1cc(Br)c(O)c(Br)c1)C(=O)N2 | 24.5%
CCOc1nccc2c1nc(-c1nonc1N)n2CC | 23.8%
CCn1c(-c2nonc2N)nc2c(C#CC(C)(C)O)nc(OCCNC)cc21 | 64.8%
NS(=O)(=O)c1cccc(-c2cc3ccncc3cc2OCc2ccccc2)c1 | 17.1%
NS(=O)(=O)c1ccc(N/N=C2\C(=O)Nc3ccc(Cl)cc32)cc1 | 16.9%
